# Measured values published in PubChem BioAssay (NCATS).
# Calls of active or inactive are those of the source. Calls come from the whole dose curve; as a rule, active = well fitted curve in the direction sought with a large enough effect; inconclusive = small, poorly fitted or top-dose-only effect, or effect the other way, or another doubt; inactive = no such curve, though single readings can be large or run the other way.
# Assay: qHTS for inhibitors of adenylyl cyclases using a fission yeast platform: a pilot screen against the NCATS LOPAC library (AID 1347410)
# Conditions: S. pombe CHP2027, fbp1-GFP fluorescence, 18 h, yeast expressing mammalian AC9 and human GNAS; series mostly up to 57.5 µM; activity, positive = inhibition (GFP gain): at the top concentration
# From the text: PI: Charles S. Hoffman Ph.D
# Boston College, 140 Commonwealth Ave., Chestnut Hill, MA
# Assay Development and Screening Technology Laboratory (ADST)
# National Center for Advancing Translational Sciences (NCATS), Rockville, MD
# National Institute of Health (NIH), Bethesda, Maryland
# The fission yeast Schizosaccharomyces pombe uses a cAMP signaling pathway to link glucose-sensing to Protein Kinase A activity in order to regulate cell growth, sexual development, gluconeogenesis, and exit from stationary phase. Here, we describe the successful functional expression of all ten mammalian adenylyl cyclase (AC) genes, along with the human GNAS G-alpha gene in this organism. By measuring expression of a PKA-repressed fbp1-GFP reporter together with direct measurements of intracellular cAMP levels, one can detect both basal AC activity from all ten AC genes as well as GNAS-stimulated activity from eight of the nine transmembrane ACs (tmACs; AC2-AC9).
# Further confirmation and validation of active compounds lead to the identification of diphenyleneiodonium chloride (DPI) as an inhibitor of basal AC activity. This fluorescence based fbp1-GFP-GNAS screening technology could facilitate the development of therapeutic compounds that target GNAS or the ACs, an area in which there is significant unmet need.
# The gain-of-signal output is not substantially affected by cytotoxic compounds within the library.
# Getz RA, et al., A fission yeast platform for heterologous expression of mammalian adenylyl cyclases and high throughput screening, Cellular Signaling, 2019, 60: 114-121. doi.org/10.1016/j.cellsig.2019.04.010.
# PROTOCOL TABLE (as described by Inglese J, Shamu CE and Guy RK. 2007)
# SEQUENCE No. (e.g., 1, 2, 3, etc.); […] (e.g., Cells, Incubation, Reagent, etc.); VALUE; DESCRIPTION.
# 1; Dispense growth medium; 2 uL; black, clear bottom, low base, 1536-well Aurora assay plate.
# 2; Compounds and control; 23 nL; Kalypsis pin tool (Wako USA) equipped with a 1536-well pin head to transfer to the assay plates.
# 3; Dispense yeast cells; 2 uL; CHP2027 cells.
# 4; Incubation; 18 hours (dark at 30C); Non-humidified microbial incubator.
# 5; Detector; 425V; Fluorescence; laser scanning cytometry.
# NOTES (numbers refer to Sequence numbers above)
# 1. S. pombe growth medium EMM containing histidine, lysine, and uracil was initially dispensed into the assay plate to avoid yeast contamination using a Multidrop Combi dispenser (Thermo Fisher Scientific).
# 2. 10 mM stock solution of DPI (Sigma-Aldrich D2926) dissolved in DMSO was used as a 16-point dose response positive control, while 1.11 mM DPI stock solution was used as a single point max response positive control. Solvent DMSO was used as the negative control. Control DPI was transferred as a single-dose (column 3; rows 1-32; 1.11 mM stock), and multi-dose (column 4; rows 1-32; 10mM stock; 1:1.5 dilution; 16pnt titration) positive controls. Vehicle control DMSO was pinned into column 1-2, rows 1-32. Lopac compounds were pinned into columns 5-48 resulting to a final concentration range 57 µM to 78.4 nMControl DPI stock (10 mM) was prepared by dissolving 10 mg in 3.18 mL DMSO; while 1.11 mM DPI stock was prepared by mixing 100 uL of 10 mM DPI with 800 uL DMSO. To create the control plates, we initially start with a 384-well compound working plate. With a repeater pipette, (a.) 16 uL/well of 1.11 mM DPI was added to column 3; (b.) 16 uL/well of DMSO was added into rows 2-16 of column 4; (c.) 50 uL/well of DPI added to rows 1 and 2 of column 4; (d.) 32 uL serial dilution (two-thirds-fold) from rows 2 to 16 of column 4 with manual pipette. From the 384-well compound working plate, 7 uL of respective control compound was transferred to respective columns of the 1536-well compound plate using a multichannel pipette.
# 3. S. pombe CHP2027 (AC9-GNAS-PDE4D2) expressing fbp1-GFP cells were grown at 30C in EMM medium containing histidine, lysine, and uracil. […]
row,SMILES,"activity, positive = inhibition (GFP gain)"
1,NC[C@@H]1O[C@H](C23CC4CC(CC(C4)C2)C3)Cc2c1ccc(O)c2O,-0.438% (inactive)
2,Cc1cc2c(cc1Cl)N(C(=O)Nc1ccc(Oc3cccnc3C)nc1)CC2,-0.438% (inactive)
3,OCC1O[C@H]([S-])[C@H](O)[C@@H](O)[C@@H]1O.[Au+] (stereo not given in full),-0.438% (inactive)
4,CSc1nc(N)c2ncn([C@@H]3O[C@H](COP(=O)(O)OP(=O)(O)OP(=O)(O)O)[C@@H](O)[C@H]3O)c2n1,-0.438% (inactive)
5,COc1ccc(/C=C2\COc3ccc(C)cc3C2=O)cc1O,-0.438% (inactive)
6,COc1ccc(-c2cc(=O)c3c(O)c(OC)c(OC)cc3o2)cc1O,1.02% (inactive)
7,NC[C@H]1O[C@@H](n2cnc3c(N)ncnc32)[C@H](O)[C@@H]1O,0.327% (inactive)
8,O=C(O)c1cc(=O)c2c(Cl)cc(Cl)cc2[nH]1,2.18% (inactive)
9,CN1C2CC(OC(=O)[C@H](CO)c3ccccc3)CC1C1OC12 (stereo not given in full),-0.0348% (inactive)
10,COc1ccc(NC(=O)/C=C/c2ccc(Cl)cc2)cc1,0.058% (inactive)
11,COc1cc(OC)cc(-c2cc3cnc(N)nc3nc2NC(=O)NC(C)(C)C)c1,-0.438% (inactive)
12,NS(=O)(=O)c1ccc(-n2nc(C(F)(F)F)cc2-c2ccc(Cl)cc2)cc1,0.392% (inactive)
13,CCC(CO)Nc1nc(NCc2ccccc2)c2ncn(C(C)C)c2n1 (stereo not given),0.137% (inactive)
14,C[C@@H](CN1CCC(Cc2ccccc2)CC1)[C@@H](O)c1ccc(O)cc1,0.768% (inactive)
15,N[C@H](CCCP(=O)(O)O)C(=O)O,0.0673% (inactive)
16,CO[C@H]1O[C@@H]2O[C@]3(C)CC[C@@H]4[C@@H](C)CC[C@H]([C@H]1C)[C@]24OO3,-0.438% (inactive)
17,COc1cc2c(CCNC(C)=O)c[nH]c2cc1Cl,0.749% (inactive)
18,CCCN(CC1CC1)c1nc(C)nc(Nc2c(Cl)cc(Cl)cc2Cl)c1Cl,0.666% (inactive)
19,CC(C)CC(NP(=O)(O)O[C@@H]1O[C@@H](C)[C@H](O)[C@@H](O)[C@H]1O)C(=O)NC(Cc1c[nH]c2ccccc12)C(=O)O (stereo not given in full),0.921% (inactive)
20,Cc1cc(NC2CCCCC2)nc(-n2nc(C)cc2C)n1,-0.438% (inactive)

row,SMILES,"activity, positive = inhibition (GFP gain)"
1,O=C(/C=C/c1ccc(O)cc1)c1ccc(O)cc1O,-0.438% (inactive)
2,O=[N+]([O-])c1ccc2c(c1)S(=O)(=O)C=C2,-0.438% (inactive)
3,CNC(=O)[C@H]1O[C@@H](n2cnc3c(NCc4cccc(I)c4)ncnc32)[C@H](O)[C@@H]1O,-0.438% (inactive)
4,Nc1nc(Nc2ccccc2)nc2c1ncn2[C@@H]1O[C@H](CO)[C@@H](O)[C@H]1O,-0.438% (inactive)
5,CN1CCc2ccccc2Cc2[nH]c3ccccc3c2CC1,-0.438% (inactive)
6,NCCCCCCCCCCN,0.155% (inactive)
7,CC1(C)CCC=[N+]1[O-],-0.438% (inactive)
8,O=C1NC(O)=NC1(c1ccccc1)c1ccccc1,0.332% (inactive)
9,NC(=O)C(=O)O,-0.438% (inactive)
10,CN(C)c1nc(N)c(C(=O)N=C(N)N)nc1Cl,0.262% (inactive)
11,CN1CCc2cc(NC(=O)Nc3cccnc3)ccc21,-0.438% (inactive)
12,CCOC(=O)N1CCN(/[N+]([O-])=N/Oc2ccc([N+](=O)[O-])cc2[N+](=O)[O-])CC1,-0.438% (inactive)
13,Nc1nc2ccc(Cl)cc2n2c(-c3ccccc3)nnc12,0.0765% (inactive)
14,O=C(NOCC1CC1)c1cc(Br)c(F)c(F)c1Nc1ccc(I)cc1Cl,0.0348% (inactive)
15,CC(N)C(=O)OC(C)(C)Cc1ccc(Cl)cc1 (stereo not given),-0.438% (inactive)
16,Nc1ccn([C@H]2O[C@H](CO)[C@@H](O)C2(F)F)c(=O)n1,-0.438% (inactive)
17,CSc1ccccc1N1CCN(CCCCCC(=O)NC2CCCc3ccccc32)CC1 (stereo not given),-0.438% (inactive)
18,CC(C)Cc1ccc([C@H](C)C(=O)O)cc1,-0.438% (inactive)
19,Nc1ncnc2c1ncn2[C@@H]1O[C@H](COP(=O)(O)CP(=O)(O)OP(=O)(O)O)[C@@H](O)[C@H]1O,0.0673% (inactive)
20,COC(=O)C1=C(C)NC(C)=C(C(=O)OC)C1c1cccc(NC(=O)NCCCN2CCC(c3cccc(OC)c3)CC2)c1,-0.438% (inactive)
